Results taken from PubChem BioAssay (NCATS).
Values joined by “and” are separate entries in the source; they are usually repeats but may differ in a detail not shown here. Equal entries are not always repeated. Records with an inconclusive call do not appear. Active and inactive are the calls of the source. Unless noted, calls follow the shape of the dose curve; as a rule, active = well fitted curve in the direction sought with a large enough effect; inconclusive = small, poorly fitted or top-dose-only effect, or another doubt; inactive = no such curve, though single readings can be large; an effect the other way counts as inactive or inconclusive.

Tests used:
[1] = biological target: Cellular tumor antigen p53 (Homo sapiens) (UniProt P04637); experiment: Primary qHTS for small molecule compounds that upregulate eGFP-tagged delta133p53alpha (in N-terminal) cells. (AID 2060322); conditions: NCI-H358 eGFP-delta133p53alpha fluorescence, 24 h; activation: hits give high values;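 also: cells pre-induced with doxycycline then dosed without doxycycline; series mostly up to about 56 µM; 0% = DMSO vehicle and 100% = reference activator; nearly all actives have a fitted effect of over 75% in size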
Chain of Cellular tumor antigen p53 (Homo sapiens) (P04637 whole entry, looked up): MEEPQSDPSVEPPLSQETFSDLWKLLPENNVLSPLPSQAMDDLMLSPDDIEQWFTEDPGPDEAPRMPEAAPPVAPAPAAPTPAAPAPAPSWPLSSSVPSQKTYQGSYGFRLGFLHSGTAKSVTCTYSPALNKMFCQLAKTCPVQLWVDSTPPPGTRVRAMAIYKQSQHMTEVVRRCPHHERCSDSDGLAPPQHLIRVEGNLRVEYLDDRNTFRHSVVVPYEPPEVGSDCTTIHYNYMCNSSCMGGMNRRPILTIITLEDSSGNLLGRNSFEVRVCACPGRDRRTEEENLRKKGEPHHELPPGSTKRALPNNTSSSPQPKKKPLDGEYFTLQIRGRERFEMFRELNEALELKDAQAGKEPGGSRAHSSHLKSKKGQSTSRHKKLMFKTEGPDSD
How it was run: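 NCI-H358 cells pre-induced 24 h with 10 ng/ml doxycycline for eGFP-delta133p53alpha, plated dox-free and exposed 24 h at 37C to titrated compounds. Fixed, Hoechst-stained; gated GFP peak intensity by laser scanning cytometry, normalized to DMSO (0%) and 57.5 uM 5-azacytidine (100%).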

[2] = biological target: Aldehyde dehydrogenase, mitochondrial (Homo sapiens) (UniProt P05091); experiment: qHTS for Inhibitors of the Aldehyde Dehydrogenase Family (ALDH2) Validation screens (AID 2061302; active = well fitted inhibition curve with a large enough effect; title and protocol of this record describe different tests;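 also: plate controls were DMSO vehicle for no effect and maximal DPI positive control response for full effect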)
[3] = biological target: Retinaldehyde dehydrogenase 3 (Homo sapiens) (UniProt P47895); experiment: qHTS for Inhibitors of the Aldehyde Dehydrogenase Family (ALDH1A3) Validation screen (AID 2061312); also: % is scaled to controls: 0 for no effect and ±100 for the full control effect; nearly all actives have a fitted effect of over 45% in size

Cn1c(=O)c2c(nc(/C=C/c3cccc(Cl)c3)n2C)n(C)c1=O
inactive: activation [1] -0.199% | Potency [2] | Potency [3]

CCOC(=O)C1=C(C)NC(C)=C(C(=O)OCC)C1c1c(F)c(F)c(F)c(F)c1F
inactive: activation [1] 26.5% | Potency [2] | Potency [3]

O[Si](CCCN1CCCCC1)(c1ccc(F)cc1)C1CCCCC1 (stereo unspecified)
inactive: activation [1] -77.2% | Potency [2] | Potency [3]

COc1ccccc1OCCNCC(O)COc1cccc2[nH]c3ccccc3c12 (stereo unspecified)
inactive: activation [1] 23.9% and -57.4% | Potency [2] | Potency [3]

N[C@H](C(=O)O)[C@H]1C[C@@H]1C(=O)O
inactive: activation [1] 6.82% | Potency [2] | Potency [3]

NC/C=C\C(=O)O
inactive: activation [1] 28.9% | Potency [2] | Potency [3]

Oc1cc(O)c2c(c1)O[C@H](c1ccc(O)c(O)c1)[C@@H](O)C2
inactive: activation [1] -7.14% | Potency [2] | Potency [3]

C=CCNc1ncnc2ccc(Br)cc12
inactive: activation [1] -43.6% | Potency [2] | Potency [3]

CC(C)NCC(O)COc1ccc(COCCOC(C)C)cc1 (stereo unspecified)
inactive: activation [1] -8.37% and -9.29% and -8.52% | Potency [2] | Potency [3]

CN(C)CCCN1c2ccccc2Sc2ccc(C(F)(F)F)cc21
inactive: activation [1] 25.1% and 58.3% | Potency [2] | Potency [3]

CN1CCN(c2nc3cc(C(F)(F)F)ccc3n3cccc23)CC1
inactive: activation [1] -11.1% | Potency [2] | Potency [3]

O=C1NCN(c2ccccc2)C12CCN(CCCC(c1ccc(F)cc1)c1ccc(F)cc1)CC2
inactive: activation [1] -12.6% and -53.2% | Potency [2] | Potency [3]
